# FBPA coupling cs: counter-screen for Giardia aldolase inhibitors: coupling enzyme system; coupling enzyme system counterscreen, AmpLite Red fluorescence; activity change, negative = inhibition, % at 58.2 µM, hits read low; 290,000 compounds, 0.67% hits; AID 2472; in the data active = activity change below about -30%
#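 Activity here indicates interference with the coupling reaction, not aldolase inhibition. Compounds at 57.5 uM final met coupling enzymes for 10 min at RT; substrate and AmpLite Red detection followed, with a 525/598 nm fluorescence read after 20 min.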
# Tau fibril ThT: tau fibrillization inhibition (ThT binding); P10636; recombinant tau K18 P301L, heparin-induced fibrillization, ThT fluorescence; Potency, µM (top dose mostly 57.4 µM), inactives show top-dose activity, negative = inhibition, most hits filed as inhibitors; 270,000 compounds, 2.1% hits; AID 1460; note: potency is the fitted concentration of half-maximal effect; nearly all actives have a fitted effect of over 55% in size
# Target sequence (P10636 561-689 P618L limits assumed): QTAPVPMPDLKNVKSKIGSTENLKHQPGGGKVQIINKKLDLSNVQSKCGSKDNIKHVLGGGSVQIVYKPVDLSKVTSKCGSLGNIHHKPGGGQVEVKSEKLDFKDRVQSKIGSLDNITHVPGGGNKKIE
#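 Aggregation was driven by heparin (20 uM final) acting on recombinant tau […] bearing P301L in 100 mM sodium acetate pH 7; fibrils were detected with Thioflavin T.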
# Tau FP inhib: blocks human tau fibril formation measured by polarization; 280,000 compounds, 0.39% hits; AID 1468; Potency, µM (top dose mostly 57.7 µM), inactives show at the top dose activity, negative = inhibition, actives largely listed as inhibitors; K18 P301L tau heparin fibrillization, Alexa594 FP, 6 h; note: potency is the fitted concentration of half-maximal effect; nearly all actives have a fitted effect of over 55% in size
#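 Human tau K18 […] P301L fragment, 15 uM unlabeled plus 0.24 uM Alexa 594-labeled tau (final), with compound and 20 uM heparin in 100 mM sodium acetate pH 7; 6 hr at 37 C, then Alexa 594 FP read.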
# USP1-UAF1 inh: inhibitors of human USP1/UAF1 deubiquitinase; 390,000 compounds, 0.23% hits; recombinant USP1/UAF1, Ub-Rhodamine cleavage fluorescence; O94782; Potency, µM (doses to about 57.1 µM), inactives show top-dose activity change, negative = inhibition, actives largely listed as inhibitors; note: potency is the fitted concentration of half-maximal effect; nearly all actives have a fitted effect of over 60% in size
#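 USP1/UAF1 complex (1 nM) preincubated 15 min at room temperature with compound, then Ub-Rho substrate (150 nM final) added. Kinetic fluorescence at 480/540 nm over 6 reads at 60 s intervals; 50 mM HEPES pH 7.8, 0.5 mM EDTA, 0.1 mg/ml BSA, 1 mM TCEP, 0.01% Tween-20.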
# Tau fluor counter: counter-screen for tau fibril formation inhibitors. 280,000 compounds, 0.93% hits. AID 1463. tau K18 P301L (four-repeat tau fragment) Alexa594 fluorescence, heparin fibrillization. Potency, µM (series often up to 57.7 µM), without a hit: at the top dose activity change, negative = decrease; note: potency is the fitted concentration of half-maximal effect; nearly all actives have a fitted effect of over 55% in size
#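 Human K18 P301L tau (15 uM unlabeled plus 0.24 uM Alexa 594-labeled, final) in 100 mM sodium acetate pH 7 was mixed with compound and 20 uM heparin and incubated 6 hr at 37 C.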
# An asterisk follows results filed as active; ? = inconclusive; / = no result shown; ! = repeats disagree; [ ] = another dose, or the depositor's remark. Most compounds without a hit are left out; they make up all but 2.3% or so of the library. Unless noted, calls come from the whole dose curve; as a rule, active = well fitted curve in the direction sought with a large enough effect; inconclusive = small, poorly fitted or top-dose-only effect, or another doubt; inactive = no such curve, though single readings can be large; an effect the other way counts as inactive or inconclusive. % is set by controls: 0 for no effect and ±100 for the full control effect.
SMILES,FBPA coupling cs,Tau fibril ThT,Tau FP inhib,USP1-UAF1 inh,Tau fluor counter
O=C(Nc1ccc(Br)c(Cl)c1)c1ccc(C(=O)Nc2ccc(Br)c(Cl)c2)cc1,/,-10%,?,-14%,6%
O=C(O)/C=C/c1cn(-c2ccccc2)nc1-c1cccc([N+](=O)[O-])c1,-2,?,5%,-22%,-16%
COc1ccc(NC(=O)c2ccccc2C)cc1,1,/,/,-11%,/
Cc1ccc(C(=O)CCC(=O)OC(C)C(=O)NC2CCCCC2C)cc1 (centres undefined),/,/,/,1%,/
O=C(Nc1cccc(C(F)(F)F)c1)Nc1ccc2snnc2c1,/,13%,18µM*,?,?
Cc1ncc(C(O)c2ccc(N(C)C)cc2)n1Cc1ccccc1 (centres undefined),/,/,/,-17%,/
O=S(=O)(CCNCCc1ccccc1)NC1CCCCC1,/,/,/,-6%,/
O=C(Nc1ccc2c(c1)OCCO2)c1cc2sccc2n1Cc1ccccc1,/,-13%,-6%,-21%,14µM*[quencher]
COc1cccc2c1C(=O)c1c(O)c3c(c(O)c1C2=O)C[C@](O)(C(C)=O)C[C@H]3O[C@@H]1C[C@H](N)[C@H](O)[C@H](C)O1,-9,/,/,/,/
O=C(Nc1ccc(N2CCOCC2)cc1)C1CC(=O)N(c2ccc(Cl)cc2)C1 (centres undefined),-1,?,3%,-2%,-13%
CC(=O)c1ccc(S(=O)(=O)N2CCCC2)cc1,0,?,-8%,3%,-14%
Cc1cc(O)c(/C=N/OCc2ccc(Cl)cc2Cl)c(=O)o1,14,-7%,-2%,-6%,-2%
C=CCS/C(N)=N\N=C\c1cc(Br)cc([N+](=O)[O-])c1O,0,13µM*,7%,-2%,?
N[C@@H](CSS(=O)(=O)O)C(=O)O,-77*,13µM*,18µM*,/,-12%
Cc1ccccc1OCC(=O)Nc1ccc2nc(SCCOc3ccccc3)sc2c1,/,?,-13%,-26%,-24%
COc1cccc(NC(=O)NC2(C(F)(F)F)Oc3ccccc3O2)c1,2,?,5%,2%,18µM*[quencher]
CCCCC1=CC2=CC(=O)C(C)(OC(=O)CC)C(=O)C2=CN1CC(C)C (centres undefined),-13,-5%[11.5 µM],2%[11.6 µM],-45%,-4%[11.6 µM]
Fc1ccc(C2CC(c3ccco3)=NN2c2ccccc2)cc1 (centres undefined),4,1%,4%,-15%,4%
Cc1cc(N2CCOCC2)ccc1/C=C\[N+](=O)[O-],2,11µM*,13%,-7%,?
CCN(C(=O)COC(=O)c1ccc2[nH]c(C)c(C)c2c1)c1c(N)n(Cc2ccccc2)c(=O)[nH]c1=O,/,/,/,-10%,/
COCCN(C(=S)Nc1ccc(OC)c(Cl)c1)C1CCN(C(C)C)CC1,0,-22%,15%,-3%,-26%
NNc1nc2c(F)cc(F)cc2s1,1,13µM*,-5%,-10%,?
CC(C)(C)c1ccc(OCCC(=O)Nc2cccc(S(=O)(=O)NC3=NCCCCC3)c2)cc1,/,/,/,-22%,/
O=C(N/N=C/c1ccc(O)c(O)c1O)/C(=C/c1ccc([N+](=O)[O-])cc1)NC(=O)c1ccccc1,-27,3.5µM*,8.9µM*,-14%,?
CCN1C(=O)Nc2cccc3cccc1c23,/,/,/,-13%,/
SMILES,FBPA coupling cs,Tau fibril ThT,Tau FP inhib,USP1-UAF1 inh,Tau fluor counter
CC1CCN(S(=O)(=O)c2ccc3c(c2)CCN3C(=O)Nc2ccc(Br)cc2)CC1,/,?,?,6%,?
Fc1ccc(-[n+]2nc(Nc3ccccc3)sc2-c2c3ccccc3cc3ccccc23)cc1,-31*,/,/,?,/
CCOC(=O)C1=C(N)OC2=C(C(=O)CCC2)C1c1cccs1 (centres undefined),-40*,-8%,4%,-7%,-1%
Cn1nc([N+](=O)[O-])c(C(C#N)c2nc3ccccc3n2C)c(Cl)c1=O (centres undefined),-2,16µM*,-5%,-22%,?
COC1(C#CC2C=CC(OC(C)=O)C(COC(C)=O)O2)CCCCC1 (centres undefined),-3,-17%[11.5 µM],-16%[11.6 µM],/,-5%[11.6 µM]
O=C(Cn1c(=O)n(Cc2nc(-c3ccccc3)no2)c(=O)c2ccccc21)Nc1cccc(Cl)c1,/,?,28µM*,-3%,-27%
O=C1C2C(C(=O)N1/N=C/c1cc(Br)cc([N+](=O)[O-])c1O)C1C=CC2C12CC2 (centres undefined),4,7.9µM*,-1%,-13%,-18%
Cc1ccccc1OCCSc1nc2ccc(NC(=O)c3ccccc3)cc2s1,/,-2%,11µM*,-7%,?
COc1cccc(C(C[N+](=O)[O-])c2c(C)[nH]n(-c3ccccc3)c2=O)c1 (centres undefined),-44*,/,/,-17%,/
CC1=CC(C)(C)Nc2ccc(OC(=O)C(C)N3C(=O)c4ccccc4C3=O)cc21 (centres undefined),0,-27%,8%,?,?
O=C(Cn1nc(-c2ccccc2)nc(Cc2ccccc2)c1=O)Nc1ccccc1,/,6%,?,-23%,0%
O=C1NN(c2ccccc2)C(=O)/C1=C\c1coc2ccc(O)cc2c1=O,11,14µM*,-13%,-12%,?
Nc1ncc(S(=O)(=O)NCc2ccccc2F)cn1,/,5%,-3%,-9%,2%
COc1ccc(N2CCN(CCCNC(=O)c3ccc4nc(CCc5ccccc5)oc4c3)CC2)cc1,/,?,10%,-11%,-23%
Cc1cc(Nc2ccccc2)nc(NCc2ccccc2)n1,1,-10%,?,-8%,18µM*[quencher]
O=C(O)c1ccc2cccnc2n1,-39*,-17%,-4%,-23%,-6%
CN(C)C(=O)c1ccc(N=Nc2c(O)c3ccccc3[nH]c2=O)cc1,/,/,/,-13%,/
OCCN(CCO)c1ccc2ccccc2c1,-8,-16%,-5%,-22%,-17%
Cc1ccccc1-c1cc2c(nn1)-c1ccccc1C2=O,-39*,?,2%,32µM*,?
CCOC(=O)c1c(NC(C)=O)sc2c1CCC(C=O)=C2Sc1ccccc1,0,14µM*,?,-18%,?
O=[N+]([O-])c1ccc(O)c(Nc2ncnc3ccc(Br)cc23)c1,0,16µM*,4%,-20%,-30%
COC/C=C/C1=CC2=CC(=O)C(C)(OC(=O)c3cnc4ccccc4n3)C(=O)C2=CN1c1ccccc1 (centres undefined),0,13µM*!,?,?,?
CCCCOc1nnc(-c2ccc(OCC)cc2)c2ccccc12,/,?,-11%,0%,-11%
CCOC(=O)c1nc(N)c(=O)n(-c2ccccc2)n1,1,-9%,-3%,-8%,3%
N#Cc1ccc(NC(=O)Cn2cnc([N+](=O)[O-])c2)cc1,1,/,/,-7%,/
COC/C=C/C1=CC2=CC(=O)C(C)(OC(=O)c3cnc4ccccc4n3)C(=O)C2=CN1Cc1ccc(OC)cc1 (centres undefined),-9,13µM*,?,?,?
